Data on 1 compound can be found in ChEMBL document CHEMBL2218924, “A broad activity screen in support of a chemogenomic map for kinase signalling research and drug discovery” (Biochem J, 2013).

The target in test [1] is T1, Serine/threonine-protein kinase TAO2 (Homo sapiens) (UniProt Q9UL54).
T1 sequence (whole entry): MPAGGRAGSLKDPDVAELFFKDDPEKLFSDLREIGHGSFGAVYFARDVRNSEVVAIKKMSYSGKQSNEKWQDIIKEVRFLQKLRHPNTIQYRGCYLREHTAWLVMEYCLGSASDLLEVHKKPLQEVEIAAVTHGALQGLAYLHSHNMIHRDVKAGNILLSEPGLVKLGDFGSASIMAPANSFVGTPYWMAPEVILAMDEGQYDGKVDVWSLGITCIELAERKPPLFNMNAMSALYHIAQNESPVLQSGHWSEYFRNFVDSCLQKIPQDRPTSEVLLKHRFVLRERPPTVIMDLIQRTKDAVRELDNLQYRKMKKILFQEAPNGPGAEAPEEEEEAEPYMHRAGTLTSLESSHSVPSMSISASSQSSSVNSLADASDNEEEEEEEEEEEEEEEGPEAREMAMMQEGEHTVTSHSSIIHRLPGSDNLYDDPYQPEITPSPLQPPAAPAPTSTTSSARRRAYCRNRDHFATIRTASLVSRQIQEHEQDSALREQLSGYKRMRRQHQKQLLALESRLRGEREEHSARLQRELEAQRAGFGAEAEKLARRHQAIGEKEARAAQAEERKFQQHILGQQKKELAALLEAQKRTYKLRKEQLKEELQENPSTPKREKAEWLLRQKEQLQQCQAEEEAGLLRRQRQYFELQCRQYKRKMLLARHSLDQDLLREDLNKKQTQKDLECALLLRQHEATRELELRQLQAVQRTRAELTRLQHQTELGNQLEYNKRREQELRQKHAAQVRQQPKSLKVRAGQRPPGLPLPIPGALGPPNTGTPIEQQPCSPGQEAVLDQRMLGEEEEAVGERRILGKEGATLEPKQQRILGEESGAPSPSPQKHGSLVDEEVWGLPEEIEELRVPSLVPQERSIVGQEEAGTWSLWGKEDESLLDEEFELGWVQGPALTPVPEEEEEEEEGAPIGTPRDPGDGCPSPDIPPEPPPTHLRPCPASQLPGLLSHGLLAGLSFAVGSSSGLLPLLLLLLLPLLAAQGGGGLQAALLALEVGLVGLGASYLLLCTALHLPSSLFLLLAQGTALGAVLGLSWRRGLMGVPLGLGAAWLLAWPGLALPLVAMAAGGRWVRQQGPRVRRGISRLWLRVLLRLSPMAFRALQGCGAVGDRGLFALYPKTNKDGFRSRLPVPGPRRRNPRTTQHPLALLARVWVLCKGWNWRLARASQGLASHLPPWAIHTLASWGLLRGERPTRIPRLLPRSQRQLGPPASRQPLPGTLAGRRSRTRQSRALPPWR
The note with it: at 1 µM.

In test [2] the target is T1, Serine/threonine-protein kinase TAO2 (Homo sapiens). Conditions: at 10 µM.
Test [3] deals with T2, Serine/threonine-protein kinase TAO3 (Homo sapiens) (UniProt Q9H2K8).
T2 sequence (whole entry): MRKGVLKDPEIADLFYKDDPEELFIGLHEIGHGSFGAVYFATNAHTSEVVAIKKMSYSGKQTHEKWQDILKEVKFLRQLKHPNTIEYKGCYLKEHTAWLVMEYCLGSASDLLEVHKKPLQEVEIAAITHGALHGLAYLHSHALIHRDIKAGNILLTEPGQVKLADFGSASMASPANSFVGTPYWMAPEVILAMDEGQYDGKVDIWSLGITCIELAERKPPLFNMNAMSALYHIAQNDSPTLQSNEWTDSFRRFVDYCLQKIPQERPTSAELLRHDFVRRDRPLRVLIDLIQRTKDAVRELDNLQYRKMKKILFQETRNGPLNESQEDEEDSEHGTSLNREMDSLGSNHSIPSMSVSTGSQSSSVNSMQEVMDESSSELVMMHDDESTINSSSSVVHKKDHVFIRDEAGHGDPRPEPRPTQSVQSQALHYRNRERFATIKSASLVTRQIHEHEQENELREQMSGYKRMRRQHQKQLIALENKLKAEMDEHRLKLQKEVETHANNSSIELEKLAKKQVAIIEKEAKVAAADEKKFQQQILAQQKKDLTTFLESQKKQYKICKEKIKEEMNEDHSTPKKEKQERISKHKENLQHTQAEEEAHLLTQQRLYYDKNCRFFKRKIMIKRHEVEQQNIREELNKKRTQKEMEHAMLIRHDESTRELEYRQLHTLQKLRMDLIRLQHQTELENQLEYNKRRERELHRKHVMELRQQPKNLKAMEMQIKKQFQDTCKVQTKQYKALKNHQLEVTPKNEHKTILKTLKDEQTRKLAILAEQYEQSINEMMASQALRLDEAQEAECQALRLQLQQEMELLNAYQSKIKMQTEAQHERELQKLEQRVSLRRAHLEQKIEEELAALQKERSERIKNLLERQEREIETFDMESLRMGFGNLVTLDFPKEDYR
The note with it: at 1 µM.

The target in test [4] is T2, Serine/threonine-protein kinase TAO3 (Homo sapiens). The note with it: at 10 µM.
The target in test [5] is T3, Serine/threonine-protein kinase TBK1 (Homo sapiens) (UniProt Q9UHD2).
T3 sequence (whole entry): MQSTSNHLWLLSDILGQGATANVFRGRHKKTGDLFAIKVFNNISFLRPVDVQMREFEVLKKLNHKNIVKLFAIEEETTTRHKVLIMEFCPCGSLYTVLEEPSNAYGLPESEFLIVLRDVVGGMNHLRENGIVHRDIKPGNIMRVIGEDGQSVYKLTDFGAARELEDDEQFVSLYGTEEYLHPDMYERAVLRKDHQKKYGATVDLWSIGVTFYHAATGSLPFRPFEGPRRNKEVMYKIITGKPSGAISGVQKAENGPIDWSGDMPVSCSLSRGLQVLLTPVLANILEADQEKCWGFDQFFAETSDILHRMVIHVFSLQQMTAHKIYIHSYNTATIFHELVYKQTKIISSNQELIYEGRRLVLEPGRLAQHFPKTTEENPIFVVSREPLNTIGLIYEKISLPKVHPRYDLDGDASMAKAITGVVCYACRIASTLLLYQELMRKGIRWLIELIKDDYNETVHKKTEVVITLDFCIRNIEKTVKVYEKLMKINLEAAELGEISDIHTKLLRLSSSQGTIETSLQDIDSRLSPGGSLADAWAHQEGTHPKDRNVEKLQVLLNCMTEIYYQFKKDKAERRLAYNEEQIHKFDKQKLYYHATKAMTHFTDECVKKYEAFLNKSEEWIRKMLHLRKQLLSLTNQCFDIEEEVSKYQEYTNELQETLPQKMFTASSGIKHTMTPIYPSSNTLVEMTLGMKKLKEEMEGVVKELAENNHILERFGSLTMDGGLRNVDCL
Conditions: at 1 µM.

Test [6] has as its target T3, Serine/threonine-protein kinase TBK1 (Homo sapiens). Conditions: at 10 µM.
Test [7] has as its target T4, TGF-beta receptor type-1 (Homo sapiens) (UniProt P36897).
T4 sequence (whole entry): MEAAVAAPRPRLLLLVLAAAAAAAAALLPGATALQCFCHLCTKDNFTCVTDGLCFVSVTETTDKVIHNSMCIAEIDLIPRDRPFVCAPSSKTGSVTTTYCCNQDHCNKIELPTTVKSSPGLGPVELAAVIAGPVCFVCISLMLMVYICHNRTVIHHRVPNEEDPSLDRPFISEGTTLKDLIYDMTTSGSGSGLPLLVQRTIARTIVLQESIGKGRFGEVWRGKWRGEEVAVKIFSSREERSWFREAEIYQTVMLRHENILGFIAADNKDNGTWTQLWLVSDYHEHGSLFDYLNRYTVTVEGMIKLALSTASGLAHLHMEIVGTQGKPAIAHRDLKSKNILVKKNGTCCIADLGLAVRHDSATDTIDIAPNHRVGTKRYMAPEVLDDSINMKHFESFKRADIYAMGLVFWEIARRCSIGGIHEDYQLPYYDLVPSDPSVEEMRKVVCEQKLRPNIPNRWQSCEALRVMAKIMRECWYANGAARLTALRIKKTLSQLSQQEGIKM
Conditions: at 1 µM.

Test [8] addresses T4, TGF-beta receptor type-1 (Homo sapiens). Conditions: at 10 µM.
Test [9] has as its target T5, Inhibitor of nuclear factor kappa-B kinase subunit alpha (Homo sapiens) (UniProt O15111).
T5 sequence (whole entry): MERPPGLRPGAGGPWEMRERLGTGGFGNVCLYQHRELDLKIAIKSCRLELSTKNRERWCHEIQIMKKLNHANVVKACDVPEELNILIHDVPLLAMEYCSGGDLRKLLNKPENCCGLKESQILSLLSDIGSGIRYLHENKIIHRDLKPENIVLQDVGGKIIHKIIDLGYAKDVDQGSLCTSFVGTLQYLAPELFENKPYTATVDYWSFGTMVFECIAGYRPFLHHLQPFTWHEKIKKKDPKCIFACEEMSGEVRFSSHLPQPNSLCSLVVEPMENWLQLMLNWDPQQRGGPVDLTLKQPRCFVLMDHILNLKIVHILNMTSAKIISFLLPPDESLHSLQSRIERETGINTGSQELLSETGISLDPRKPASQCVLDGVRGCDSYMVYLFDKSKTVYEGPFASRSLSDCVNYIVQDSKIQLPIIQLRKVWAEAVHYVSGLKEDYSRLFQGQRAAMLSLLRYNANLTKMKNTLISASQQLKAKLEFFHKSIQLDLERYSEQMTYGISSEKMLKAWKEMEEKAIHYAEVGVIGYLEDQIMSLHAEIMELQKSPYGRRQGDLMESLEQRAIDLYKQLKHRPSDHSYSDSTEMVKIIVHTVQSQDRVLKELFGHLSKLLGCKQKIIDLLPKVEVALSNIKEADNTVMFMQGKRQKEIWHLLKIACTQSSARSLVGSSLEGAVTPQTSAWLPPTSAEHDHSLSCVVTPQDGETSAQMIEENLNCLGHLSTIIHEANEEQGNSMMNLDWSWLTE
Conditions: at 1 µM.

In test [10] the target is T5, Inhibitor of nuclear factor kappa-B kinase subunit alpha (Homo sapiens). The note with it: at 10 µM.
In test [11] the target is T6, Inhibitor of nuclear factor kappa-B kinase subunit beta (Homo sapiens) (UniProt O14920).
T6 sequence (whole entry): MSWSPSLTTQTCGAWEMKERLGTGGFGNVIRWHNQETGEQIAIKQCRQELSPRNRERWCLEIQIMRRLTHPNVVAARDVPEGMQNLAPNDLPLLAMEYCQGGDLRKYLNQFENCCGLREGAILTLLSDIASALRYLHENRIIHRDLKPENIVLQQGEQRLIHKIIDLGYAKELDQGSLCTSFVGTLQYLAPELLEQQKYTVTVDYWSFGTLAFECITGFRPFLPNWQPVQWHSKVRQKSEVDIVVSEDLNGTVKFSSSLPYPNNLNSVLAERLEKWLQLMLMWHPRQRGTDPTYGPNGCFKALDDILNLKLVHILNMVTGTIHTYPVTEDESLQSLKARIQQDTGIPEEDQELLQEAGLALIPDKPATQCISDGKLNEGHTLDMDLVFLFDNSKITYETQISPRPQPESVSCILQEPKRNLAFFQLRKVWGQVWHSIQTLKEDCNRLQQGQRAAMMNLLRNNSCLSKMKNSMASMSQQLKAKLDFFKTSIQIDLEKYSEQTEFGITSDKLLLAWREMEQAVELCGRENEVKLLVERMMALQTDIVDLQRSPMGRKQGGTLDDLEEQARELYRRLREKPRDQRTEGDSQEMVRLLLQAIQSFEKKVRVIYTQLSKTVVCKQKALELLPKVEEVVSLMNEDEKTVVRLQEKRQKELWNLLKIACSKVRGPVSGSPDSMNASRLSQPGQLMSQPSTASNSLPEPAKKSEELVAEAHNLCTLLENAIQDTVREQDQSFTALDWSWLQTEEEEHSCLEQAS
The note with it: at 10 µM.

Test [12] has as its target Insulin receptor (Homo sapiens) (UniProt P06213). Conditions: at 1 µM.

Chain of Insulin receptor (Homo sapiens) (P06213 28-758 limits assumed): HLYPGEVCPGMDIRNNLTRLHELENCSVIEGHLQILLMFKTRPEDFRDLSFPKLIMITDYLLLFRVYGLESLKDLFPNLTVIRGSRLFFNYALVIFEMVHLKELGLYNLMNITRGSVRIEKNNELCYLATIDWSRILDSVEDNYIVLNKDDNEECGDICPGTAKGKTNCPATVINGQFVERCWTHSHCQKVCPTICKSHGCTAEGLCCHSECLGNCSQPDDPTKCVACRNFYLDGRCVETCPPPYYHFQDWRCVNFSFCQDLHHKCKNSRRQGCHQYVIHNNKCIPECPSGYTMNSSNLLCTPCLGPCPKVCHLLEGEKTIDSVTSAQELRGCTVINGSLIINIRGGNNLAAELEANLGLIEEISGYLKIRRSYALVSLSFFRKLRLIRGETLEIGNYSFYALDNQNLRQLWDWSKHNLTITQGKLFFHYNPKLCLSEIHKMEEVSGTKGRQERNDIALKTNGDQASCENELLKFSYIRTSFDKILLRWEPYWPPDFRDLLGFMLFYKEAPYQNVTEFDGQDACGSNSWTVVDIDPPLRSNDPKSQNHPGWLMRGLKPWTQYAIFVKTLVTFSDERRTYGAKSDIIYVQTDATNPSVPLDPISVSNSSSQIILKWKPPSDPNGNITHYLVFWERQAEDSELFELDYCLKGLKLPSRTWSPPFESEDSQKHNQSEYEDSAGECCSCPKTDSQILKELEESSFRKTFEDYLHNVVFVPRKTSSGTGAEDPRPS
Chain of Insulin receptor (Homo sapiens) (P06213 763-1382 limits assumed): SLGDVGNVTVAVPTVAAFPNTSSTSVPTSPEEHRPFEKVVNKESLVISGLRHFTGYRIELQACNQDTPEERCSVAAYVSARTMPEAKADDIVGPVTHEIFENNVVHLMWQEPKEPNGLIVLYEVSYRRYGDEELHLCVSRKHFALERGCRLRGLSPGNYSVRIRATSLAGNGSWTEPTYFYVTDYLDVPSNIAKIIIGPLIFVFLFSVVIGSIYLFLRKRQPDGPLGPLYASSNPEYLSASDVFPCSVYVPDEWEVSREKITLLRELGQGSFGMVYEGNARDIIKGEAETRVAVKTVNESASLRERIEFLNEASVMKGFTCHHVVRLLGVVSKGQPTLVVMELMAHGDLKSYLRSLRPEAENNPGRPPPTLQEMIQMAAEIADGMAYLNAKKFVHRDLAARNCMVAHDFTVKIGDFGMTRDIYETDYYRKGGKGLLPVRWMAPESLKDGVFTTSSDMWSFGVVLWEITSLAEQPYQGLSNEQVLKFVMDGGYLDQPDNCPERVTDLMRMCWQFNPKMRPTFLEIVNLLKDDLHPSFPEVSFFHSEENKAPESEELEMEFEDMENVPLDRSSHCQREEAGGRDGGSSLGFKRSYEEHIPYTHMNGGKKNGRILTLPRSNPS

With `N#C/C(=C1/Nc2ccccc2S1)c1ccnc(NCCc2cccnc2)n1`, the residual activity (in general, the signal under treatment as a percentage of the control signal) in test [1] worked out at 68%; in test [2], 24%; in test [3], 84%; in [4] it was 37%; in test [5], 71%; in [6], 40%. The residual activity in test [7] came out at 96%; in test [8], 69%; in [9], 113%; in test [10] it was 71%; in test [11] it was 83%; in test [12], 127%.
